The target of one test is PUM1 PUF domain R8-RFQ (Homo sapiens, UniProt Q14671 828-1176, N1122R;Y1123F). The experiment in a line: yeast three-hybrid, YBZ-1, SC-Leu-His + 0.5 mM 3-AT, 4 days. To be noted: tags: N-Gal4 AD-HA kept; label: inside an RPR1-promoter hybrid RNA with tandem MS2 sites; ssRNA. Summed up: (§1)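 The interaction score is the logarithmic change in variant frequency from input to selection. It uses log2, with a pseudocount of 1 for absent variants, and frequencies came from PCR-amplified, Illumina-sequenced repeat regions. The libraries were Pumilio-1 PUF domains randomized at the three base-contacting residues per repeat, co-expressed with matching RNA elements in strain YBZ-1 (LexA–MS2 coat fusion, HIS3 reporter). Plating lasted four days on SC-Leu (input) or SC-Leu-His + 0.5 mM 3-AT (selection).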
Take “GGCUAGAACUAGUGGAUCCCCCGGCGCCCGGCGGCUCGAGCCCGGGUAAGGGUAAAUAGUCUGCAUGCCGCCGGGCGCCAUGCCUGCAGGUCGACUCUAGAAAACAUG”: the binding signal was 2.44 log2 enrichment (interaction score).

For “GGCUAGAACUAGUGGAUCCCCCGGCGCCCGGCGGCUCGAGCCCGGGUAAGCGUAAAUAGUCUGCAUGCCGCCGGGCGCCAUGCCUGCAGGUCGACUCUAGAAAACAUG”, the binding signal is 5.63 log2 enrichment (interaction score).

Consider “GGCUAGAACUAGUGGAUCCCCCGGCGCCCGGCGGCUCGAGCCCGGGUAAGUGUAAAUAGUCUGCAUGCCGCCGGGCGCCAUGCCUGCAGGUCGACUCUAGAAAACAUG”, for which the binding signal is 2.11 log2 enrichment (interaction score).

The target of another test is PUM1 PUF domain R4-PYV (Homo sapiens, UniProt Q14671 828-1176, N971P;H972Y;Q975V). The test is described as above. To be noted: tags: N-Gal4 AD-HA kept; label: inside an RPR1-promoter hybrid RNA with tandem MS2 sites; ssRNA. The method, boiled down:
as §1
With “GGCUAGAACUAGUGGAUCCCCCGGCGCCCGGCGGCUCGAGCCCGGGUAAGUGUAUAUAGUCUGCAUGCCGCCGGGCGCCAUGCCUGCAGGUCGACUCUAGAAAACAUG”, the binding signal was 7.86 log2 enrichment (interaction score).

As for “GGCUAGAACUAGUGGAUCCCCCGGCGCCCGGCGGCUCGAGCCCGGGUAAGUGUAAAUAGUCUGCAUGCCGCCGGGCGCCAUGCCUGCAGGUCGACUCUAGAAAACAUG”, the binding signal is 5.22 log2 enrichment (interaction score).

For the sequence “GGCUAGAACUAGUGGAUCCCCCGGCGCCCGGCGGCUCGAGCCCGGGUAAGUGUACAUAGUCUGCAUGCCGCCGGGCGCCAUGCCUGCAGGUCGACUCUAGAAAACAUG”, the binding signal was 6.43 log2 enrichment (interaction score).

Another test deals with PUM1 PUF domain R5-KRL (Homo sapiens, UniProt Q14671 828-1176, C1007K;Q1011L). Described as above. To be noted: tags: N-Gal4 AD-HA kept; label: inside an RPR1-promoter hybrid RNA with tandem MS2 sites; ssRNA. Summed up:
as §1
In the case of “GGCUAGAACUAGUGGAUCCCCCGGCGCCCGGCGGCUCGAGCCCGGGUAAGUGUGAAUAGUCUGCAUGCCGCCGGGCGCCAUGCCUGCAGGUCGACUCUAGAAAACAUG”, the binding signal is 0.47 log2 enrichment (interaction score).

For the sequence “GGCUAGAACUAGUGGAUCCCCCGGCGCCCGGCGGCUCGAGCCCGGGUAAGUGUAAAUAGUCUGCAUGCCGCCGGGCGCCAUGCCUGCAGGUCGACUCUAGAAAACAUG”, the binding signal was 1.09 log2 enrichment (interaction score).

With “GGCUAGAACUAGUGGAUCCCCCGGCGCCCGGCGGCUCGAGCCCGGGUAAGUGUCAAUAGUCUGCAUGCCGCCGGGCGCCAUGCCUGCAGGUCGACUCUAGAAAACAUG”, the binding signal was 3.16 log2 enrichment (interaction score).

Consider “GGCUAGAACUAGUGGAUCCCCCGGCGCCCGGCGGCUCGAGCCCGGGUAAGUGUUAAUAGUCUGCAUGCCGCCGGGCGCCAUGCCUGCAGGUCGACUCUAGAAAACAUG”, for which the binding signal is 3 log2 enrichment (interaction score).

In a further test the target is PUM1 PUF domain R4-PFC (Homo sapiens, UniProt Q14671 828-1176, N971P;H972F;Q975C). The test is described as above. To be noted: tags: N-Gal4 AD-HA kept; label: inside an RPR1-promoter hybrid RNA with tandem MS2 sites; ssRNA. Summed up:
as §1
Take “GGCUAGAACUAGUGGAUCCCCCGGCGCCCGGCGGCUCGAGCCCGGGUAAGUGUAUAUAGUCUGCAUGCCGCCGGGCGCCAUGCCUGCAGGUCGACUCUAGAAAACAUG”: the binding signal was 7.01 log2 enrichment (interaction score).

Turning to “GGCUAGAACUAGUGGAUCCCCCGGCGCCCGGCGGCUCGAGCCCGGGUAAGUGUAAAUAGUCUGCAUGCCGCCGGGCGCCAUGCCUGCAGGUCGACUCUAGAAAACAUG”, the binding signal was 7.66 log2 enrichment (interaction score).

For the sequence “GGCUAGAACUAGUGGAUCCCCCGGCGCCCGGCGGCUCGAGCCCGGGUAAGUGUACAUAGUCUGCAUGCCGCCGGGCGCCAUGCCUGCAGGUCGACUCUAGAAAACAUG”, the binding signal was 5.29 log2 enrichment (interaction score).

For another test, the target named is PUM1 PUF domain R5-RRY (Homo sapiens, UniProt Q14671 828-1176, C1007R;Q1011Y). Described as above. To be noted: tags: N-Gal4 AD-HA kept; label: inside an RPR1-promoter hybrid RNA with tandem MS2 sites; ssRNA. Summed up: as §1
For the sequence “GGCUAGAACUAGUGGAUCCCCCGGCGCCCGGCGGCUCGAGCCCGGGUAAGUGUAAAUAGUCUGCAUGCCGCCGGGCGCCAUGCCUGCAGGUCGACUCUAGAAAACAUG”, the binding signal was 1.18 log2 enrichment (interaction score).

Take “GGCUAGAACUAGUGGAUCCCCCGGCGCCCGGCGGCUCGAGCCCGGGUAAGUGUCAAUAGUCUGCAUGCCGCCGGGCGCCAUGCCUGCAGGUCGACUCUAGAAAACAUG”: the binding signal is 4.32 log2 enrichment (interaction score).

In the case of “GGCUAGAACUAGUGGAUCCCCCGGCGCCCGGCGGCUCGAGCCCGGGUAAGUGUUAAUAGUCUGCAUGCCGCCGGGCGCCAUGCCUGCAGGUCGACUCUAGAAAACAUG”, the binding signal was 3.28 log2 enrichment (interaction score).

For the next test, the target named is PUM1 PUF domain R4-NRG (Homo sapiens, UniProt Q14671 828-1176, H972R;Q975G). Described as above. To be noted: tags: N-Gal4 AD-HA kept; label: inside an RPR1-promoter hybrid RNA with tandem MS2 sites; ssRNA. Summed up: as §1
For “GGCUAGAACUAGUGGAUCCCCCGGCGCCCGGCGGCUCGAGCCCGGGUAAGUGUAUAUAGUCUGCAUGCCGCCGGGCGCCAUGCCUGCAGGUCGACUCUAGAAAACAUG”, the binding signal is 2.73 log2 enrichment (interaction score).

On to “GGCUAGAACUAGUGGAUCCCCCGGCGCCCGGCGGCUCGAGCCCGGGUAAGUGUAAAUAGUCUGCAUGCCGCCGGGCGCCAUGCCUGCAGGUCGACUCUAGAAAACAUG”, for which the binding signal is 3.35 log2 enrichment (interaction score).

On to “GGCUAGAACUAGUGGAUCCCCCGGCGCCCGGCGGCUCGAGCCCGGGUAAGUGUACAUAGUCUGCAUGCCGCCGGGCGCCAUGCCUGCAGGUCGACUCUAGAAAACAUG”, for which the binding signal was 0.43 log2 enrichment (interaction score).

For the origin of these results see PMC8384837, “Expanding the binding specificity for RNA recognition by a PUF domain”.
